Bioassay records: PubChem, several laboratories
The list is not random: actives were taken first. Their share in the collection is about 1%.
Sa RN4220 lethal: growth inhibition of S. aureus RN4220, primary screen, OD600; 16 h; actives 0.33% (n = 330,000); AID 1259311, 2017; inhibition, % (no concentration beside the values); in the data active = inhibition above about 85%;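 also: plate controls were untreated cells for no effect and reference antibiotic for full effect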
SSB-PriA inh: inhibitors of Klebsiella pneumoniae PriA binding to SSB C-terminal tail, primary screen, biochemical, AlphaScreen | AlphaScreen SSBct-PriA binding, biotinylated peptide | actives 0.6% (n = 430,000) | PriA–SSB C-terminal tail interaction (Klebsiella pneumoniae) | inhibition, % at 33 µM | AID 1272365, 2023; in the data active = inhibition mostly above about 37%, no sharp cut-off; inactive = mostly below about 20%;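 also: plate controls were negative control peptide for no effect and reference peptide for full effect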
Sa ugtP lethal: growth inhibition of ugtP-null S. aureus, primary screen, RN4220 ugtP deletion, OD600 | growth inhibition, % (test concentration not listed) | 16 h | actives 0.54% (n = 330,000); in the data active = growth inhibition above about 68%;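 also: plate controls were untreated wells for no effect and antibiotic for full effect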
The depositor's hits bear a star; / = not tested or not shown; ! = not confirmed by another sample.

SMILES	Sa RN4220 lethal	SSB-PriA inh	Sa ugtP lethal
O=C(Nc1ccon1)c1ccc(N2CCCCC2)c([N+](=O)[O-])c1	0.5	1.5	0.7
COc1ccc(Cl)cc1NC(=S)N1CCN(c2ccccc2)CC1	/	2.0	/
ON=Cc1cc(Br)ccc1OCc1cccc(F)c1	1.6	5.6	82.5*
CCCOC(=O)c1ccc(-[n+]2c(-c3ccccc3)cc(-c3ccccc3)cc2-c2ccccc2)cc1	100.6*	-15.6	100.5*
CN1CCN(c2ccc(NC(=S)NC(=O)c3cccc4c(Cl)cccc34)cc2)CC1	-3.7	32.3	97.8*
c1ccc(COc2ccc(CN3CC(c4nc(-c5ncccn5)no4)C3)cc2)cc1	/	-8.0	/
COc1ccccc1-c1csc(/C(C#N)=C2\C=CC=CN2C)n1	/	70.0*	/
Cc1ccc2nc(N3CCN(C(=O)c4ccc(Br)s4)CC3)sc2c1	/	-17.0	/
CCOC(=O)N1CCN(C(=O)c2cc(C)no2)CC1	1.6	98.2*	9.0
COc1ccc(C[C@H]2CN3C(=NC[C@@H]3Cc3ccc(O)cc3)N2CCNC(=O)c2ccc(C)c(Br)c2)cc1	/	41.8*	/
O=c1[nH]c(=O)n(CCC2=CCCCC2)c(O)c1C=NN1CCOCC1	/	-1.2	/
c1ccc(-c2nc(-c3ccncc3)n[nH]2)nc1	1.7	27.6	-3.1
COc1cccc(-c2ccc(=O)n(CCCC(=O)NCCc3ccccc3)n2)c1	/	-4.0	/
O=C(CSc1cccc2cccnc12)Nc1cccc(C(F)(F)F)c1	/	125.5*	/
O=C(Cn1cccc(-c2nc(-c3ccc(Br)cc3)no2)c1=O)NCc1ccc(F)cc1	/	-10.0	/
O=C(Cc1ccc(Cl)cc1)N(Cc1ccccn1)c1nc2c(F)cccc2s1	/	-3.0	/
NNc1nc(Nc2ccc([N+](=O)[O-])cc2)nc(N2CCCCCC2)n1	8.3	54.1*	-11.0
COc1cccc(C(=O)NCCn2nc(-n3cncn3)ccc2=O)c1	/	-11.0	/
O=C(/C=C/c1ccccc1)Nc1nc(-c2ccccn2)cs1	/	15.0	/
S=C(Nc1ccc2nccnc2c1)N1CCCCCC1	/	21.6	/
O=C(NCc1cc(-c2ccncc2)n(C2CCCC2)n1)[C@@H]1CC=CCC1	/	-10.0	/
Oc1cc2c(cc1C(c1ccc(Cl)c(Cl)c1)N1CCCC1)OCO2 (stereo not drawn)	41.3	15.8	87.2*
COc1cc(OC)c2c(-c3ccccc3)cc(=O)oc2c1C(CCN1CCOCC1)c1ccc(N(C)C)cc1 (stereo not drawn)	/	38.9*	/
Cc1ccc(CS(=O)Cc2ccc(C(=O)N3CCN(c4ccc(F)cc4)CC3)o2)cc1 (stereo not drawn)	-3.3	7.4	29.5
CC(=S)/C=C1\Sc2ccccc2N1C	-0.3	11.0	-1.3
SMILES	Sa RN4220 lethal	SSB-PriA inh	Sa ugtP lethal
Cc1cccc(Cn2nnc3c2C(=O)c2ccccc2C3=O)c1	69.3	40.0	85.6*
O=C(CSc1nccnc1N1CCCCC1)NCCC1=CCCCC1	/	5.0	/
CC(C)CS(=O)(=O)Nc1ccc2c(c1)CCCN2C(=O)c1ccccc1	/	-15.0	/
CN1C=CC=C/C1=C(/C#N)c1nc(-c2ccccc2)cs1	/	99.0*	/
COc1ccc(NC(=O)Cn2c(-c3ccc(C)cc3)ncc(C#N)c2=O)cc1Cl	/	4.0	/
CCOCC(=O)NCc1ccc([C@H](O)c2ccccc2)s1	/	-3.0	/
C=CCn1c(CCNC(=O)c2ccccc2F)nnc1SCC(=O)Nc1ccccc1F	3.3	0.0	-1.0
COC1(CNS(=O)(=O)c2ccc(N3C(=O)CCC3=O)cc2)Cc2ccccc2C1	/	-5.0	/
Cc1ccc(N2CC(C(=O)N3C4CCC3COC4)CC2=O)cc1C (stereo not drawn)	/	0.0	/
CCN(CC)S(=O)(=O)c1ccc(C(=O)Nc2cc(-c3ccccc3)sc2C(=O)OC)cc1	/	-2.0	/
O=C(NCc1ccc(C(=O)c2ccco2)s1)C(=O)Nc1cccnc1	/	-14.0	/
C=CCN(CC=C)S(=O)(=O)c1ccc(C(O)=C(C#N)c2nc3ccccc3[nH]2)cc1	/	4.0	/
Cn1ncc2c(Nc3ccc(F)cc3)nc(N3CCN(Cc4ccccc4)CC3)nc21	/	5.0	/
O=C(NC(=S)Nc1ccc(S(=O)(=O)Nc2nccs2)cc1)c1ccccc1	14.3	-7.5	91.4*
O=C(Nc1nnc(Cc2ccc(Cl)s2)o1)c1cc2ccccc2oc1=O	/	-9.0	/
O=C(c1ccsc1)N1CCN(CCNS(=O)(=O)c2ccc3c(c2)OCCO3)CC1	/	-4.0	/
Cc1ccc(S(=O)(=O)Nc2c(NC3CCCCC3)c3ccccc3oc2=O)cc1	-3.7	-18.1	-11.2
O=C(Cc1ccc(F)cc1)Nc1cnoc1	/	7.0	/
COC(=O)c1c(N2C(=O)CC(Sc3ncccc3C(=O)O)C2=O)sc2c1CCCC2 (stereo not drawn)	/	-3.0	/
CSc1nnc(-c2ccccc2)o1	6.4	-22.7	10.9
O=C(O)c1cc(-n2cccc2)ccn1	/	95.0*	/
CS(=O)(=O)c1ccccc1-c1nnc(NC(=O)CN2C(=O)c3ccccc3C2=O)o1	/	-17.0	/
Cc1ccccc1Cn1nnc2c1C(=O)c1ccccc1C2=O	39.0	-8.2	50.8
Clc1cc2c(c3ncccc13)OCN(Cc1ccccc1)C2	/	89.0*	/
CC1=C(C(=O)O)N2C(=O)[C@@H](NC(=O)CCCC(=O)O)[C@H]2SC1	4.1	-3.6	-2.4
SMILES	Sa RN4220 lethal	SSB-PriA inh	Sa ugtP lethal
O=C1/C(=C/c2ccncc2)Oc2c1ccc1c2CN(Cc2c(F)cccc2Cl)CO1	/	-10.0	/
CC(C)c1ccc(NC(=O)C(c2ccc3c(c2)OCO3)N2CCCCC2)cc1 (stereo not drawn)	-1.5	1.1	10.5
Cc1ccc(OCCCC(=O)Nc2cccc(Br)c2)cc1	/	-22.0	/
CCCCn1c(=O)c(C(=O)NN=Cc2ccc(F)cc2)c(O)c2ccccc21	-6.3	/	33.9
CCn1cc(C(=O)O)c(=O)c2cc(F)c(N3CCNCC3)nc21	97.6*	-3.2	97.4*
COc1ccc(C(=O)COC(=O)CN2CC(=O)Oc3ccccc32)cc1Br	3.4	80.1*	0.0
Clc1cc2c(cc1CSc1nccc(-c3ccc4c(c3)OCO4)n1)OCO2	/	-1.0	/
O=c1c(-c2nnc(SCc3ccc(Cl)c(Cl)c3)o2)cccn1Cc1ccccc1	-15.7	-10.4	86.3*
O=C(c1nc2ccccc2s1)N1CCN(Cc2nc3ccccc3[nH]2)CC1	/	-2.0	/
CC1CCC(C(C)C)C(OC(=O)CSc2nnc(N)s2)C1 (stereo not drawn)	7.9	-1.1	-6.1
O=S(=O)(NCCn1ccnc1-c1ncccn1)c1ccc2c(c1)CCCC2	/	96.0*	/
O=C1CCCN1c1ncc(S(=O)(=O)c2ccc([N+](=O)[O-])cc2)s1	72.0	-1.6	75.3
COc1ccccc1NC(=O)CSc1ccc(-c2ccncc2)nn1	/	17.9	/
CN(C)c1ccc(C(=S)NC2CCCCC2)cc1	7.3	12.4	19.2
O=C(Nc1cccc(-c2ccc3nnc(-c4cccs4)n3n2)c1)c1cccc(F)c1	/	-9.0	/
CC(=O)Nc1ccc2c(c1)CN(C(=O)c1cccs1)CC2	/	-6.0	/
O=C(Nc1nc(-c2ccccn2)cs1)c1cc2c(s1)CCCC2	/	51.2	/
COc1ccc(-c2nc3c(s2)CN(S(C)(=O)=O)CC3)cc1OC	2.3	16.7	6.5
O=C(NCCOc1ccc(-c2ccccn2)nn1)[C@H]1CC(=O)N(c2cccc(Br)c2)C1	/	100.0*	/
CC(C)n1c(=O)c2ccccc2n(Cc2nc(-c3ccccc3Cl)no2)c1=O	/	-25.0	/
CC(C)Cc1nc2sc3c(c2c(=O)n1N)CC(C(C)C)OC3 (stereo not drawn)	5.0	-3.4	-0.6
CN1CCN(S(=O)(=O)c2cccc(C(=O)Nc3nc(-c4ccccn4)cs3)c2)CC1	/	123.5*	/
COC(=O)c1ccc(CSc2n[nH]c(=O)c3cc(-c4cccs4)nn23)o1	/	-20.0	/
CC1CCC(C(C)C)C(OC(=O)Cn2c(-c3ccccc3)[n+](C)c3ccccc32)C1 (stereo not drawn)	99.5*	4.7	100.5*
N#Cc1ccccc1NC(=O)CC1SC(N)=NC1=O (stereo not drawn)	/	1.0	/
CCOc1ccc(N2C[C@@H](NC(=O)Nc3ccc(F)cc3F)CC2=O)cc1	/	-11.0	/
